# Results published in PubChem BioAssay (Tox21).
# Where “and” joins values, the source holds several entries; their conditions need not be identical. Equal values may be shown once. More than one record can exist for a structure, and the calls need not agree. Calls of active or inactive are those of the source. A call without a number means that no potency is given here. Unless noted, calls come from the whole dose curve; as a rule, active = well fitted curve in the direction sought with a large enough effect in the repeat runs; inconclusive = weak or mixed curves; inactive = no such curve, though single readings can be large; an effect the other way counts as inactive or inconclusive.
# Legend:
# [1] = qHTS assay to identify small molecule antagonists of the thyroid receptor (TR) signaling pathway - cell viability counter screen (AID 743064); note: nearly all actives have a fitted effect of over 50% in size; note: potency is the fitted concentration of half-maximal effect
# In short: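 Fluorescence from CellTiter-Fluor, added after 23.5 h exposure at 37 °C, reported viability of GH3.TRE-Luc cells co-treated with compound and 1 nM T3. Measured in the same wells as the luciferase TR readout.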
# [2] = target: Estrogen receptor (Homo sapiens) (UniProt P03372); experiment: qHTS assay to identify small molecule antagonists of the estrogen receptor alpha (ER-alpha) signaling pathway (AID 743069; active = well fitted curve in the direction sought with a large enough effect in the signal ratio in the repeat runs, not every such curve was filed as active; inconclusive = weak or mixed curves, or effect the other way; inactive = no such curve, though single readings can be large or run the other way; the % refers to the signal ratio; note: potency is the fitted concentration of half-maximal effect)
# Estrogen receptor (Homo sapiens), sequence (P03372 whole entry, looked up): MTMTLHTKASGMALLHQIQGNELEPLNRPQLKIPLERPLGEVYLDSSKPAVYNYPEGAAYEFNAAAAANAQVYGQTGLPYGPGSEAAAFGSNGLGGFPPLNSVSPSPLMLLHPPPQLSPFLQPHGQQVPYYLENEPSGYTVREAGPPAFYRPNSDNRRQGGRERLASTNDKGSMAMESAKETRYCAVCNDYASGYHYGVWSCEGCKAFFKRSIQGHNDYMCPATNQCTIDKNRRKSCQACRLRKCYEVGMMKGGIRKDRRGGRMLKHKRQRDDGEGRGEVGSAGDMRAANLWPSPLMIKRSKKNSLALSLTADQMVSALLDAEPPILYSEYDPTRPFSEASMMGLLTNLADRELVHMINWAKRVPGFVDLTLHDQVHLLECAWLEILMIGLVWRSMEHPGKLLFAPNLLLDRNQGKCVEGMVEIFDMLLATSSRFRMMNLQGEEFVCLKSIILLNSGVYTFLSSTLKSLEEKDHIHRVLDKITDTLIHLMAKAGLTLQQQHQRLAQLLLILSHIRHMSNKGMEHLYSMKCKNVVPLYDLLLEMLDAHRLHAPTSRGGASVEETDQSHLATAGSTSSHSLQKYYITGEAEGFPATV
# In short: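 HEK293 cells stably carrying an ER-alpha-UAS-bla beta-lactamase reporter were pre-cultured overnight in 2% charcoal-stripped FBS medium. Test compounds in DMSO were added together with 17beta-estradiol for 18 hr at 37C. Read-out was fluorescence after 2 hr with LiveBLAzer B/G FRET substrate at room temperature.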
# [3] = qHTS assay to identify small molecule antagonists of the estrogen receptor alpha (ER-alpha) signaling pathway - cell viability counter screen (AID 743074; calls by dose curve; note: nearly all actives have a fitted effect of over 45% in size; note: potency is the fitted concentration of half-maximal effect)
# [4] = qHTS assay to identify small molecule antagonists of the estrogen receptor alpha (ER-alpha) signaling pathway using the BG1 cell line (AID 743080; calls by dose curve;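 note: BG1 cells stimulated with 17beta-estradiol alongside compound; nearly all actives have a fitted effect of over 25% in size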; note: potency is the fitted concentration of half-maximal effect)
# In short: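 Luminescence from a 4×ERE-luciferase reporter in BG1-Luc-4E2 cells served as read-out. Cells, pre-cultured 5 days in stripped-serum phenol-red-free medium, were exposed to compound with 17beta-estradiol co-stimulation for 21.5 h at 37 C.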
# [5] = qHTS assay to identify small molecule antagonists of the estrogen receptor alpha (ER-alpha) signaling pathway using the BG1 cell line - cell viability counter screen (AID 743081);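 note: compound given together with 17beta-estradiol as the ER stimulus; nearly all actives have a fitted effect of over 45% in size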; note: potency is the fitted concentration of half-maximal effect
# Aromatase (Homo sapiens) = Aromatase (Homo sapiens) (UniProt P11511); experiment: qHTS assay to identify aromatase inhibitors (AID 743083); note: nearly all actives have a fitted effect of over 55% in size; note: potency is the fitted concentration of half-maximal effect
# Aromatase (Homo sapiens), sequence (P11511 whole entry, looked up): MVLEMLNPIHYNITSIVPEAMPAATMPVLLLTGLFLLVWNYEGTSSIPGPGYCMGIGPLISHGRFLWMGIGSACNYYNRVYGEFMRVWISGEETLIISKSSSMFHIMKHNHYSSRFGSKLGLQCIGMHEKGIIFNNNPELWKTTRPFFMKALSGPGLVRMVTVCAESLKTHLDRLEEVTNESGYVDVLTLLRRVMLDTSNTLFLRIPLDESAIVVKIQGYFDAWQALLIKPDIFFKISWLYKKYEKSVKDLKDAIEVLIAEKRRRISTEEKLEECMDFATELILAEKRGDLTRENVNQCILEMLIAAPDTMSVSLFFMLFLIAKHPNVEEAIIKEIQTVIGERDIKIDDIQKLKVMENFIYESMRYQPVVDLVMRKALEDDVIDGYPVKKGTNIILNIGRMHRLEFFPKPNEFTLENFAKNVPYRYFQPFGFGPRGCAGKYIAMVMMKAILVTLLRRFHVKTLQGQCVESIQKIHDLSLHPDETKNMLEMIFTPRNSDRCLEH
# [6] = target: Estrogen receptor (Homo sapiens) (UniProt P03372); experiment: qHTS assay to identify small molecule agonists of the estrogen receptor alpha (ER-alpha) signaling pathway (AID 743075; calls by dose curve; note: potency is the fitted concentration of half-maximal effect)
# [7] = target: Estrogen receptor (Homo sapiens) (UniProt P03372); experiment: qHTS assay to identify small molecule agonists of the estrogen receptor alpha (ER-alpha) signaling pathway using the BG1 cell line (AID 743079); note: nearly all actives have a fitted effect of over 20% in size; note: potency is the fitted concentration of half-maximal effect
# [8] = qHTS assay to identify small molecule antagonists of the thyroid receptor (TR) signaling pathway (AID 743065); note: nearly all actives have a fitted effect of over 55% in size; note: potency is the fitted concentration of half-maximal effect
# In short: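 GH3.TRE-Luc rat pituitary cells carrying two TR response elements driving luciferase were plated for 4 h, given compound plus 1 nM T3 (final), and incubated 23.5 h at 37 C. ONE-Glo luminescence measured reporter inhibition; CellTiter-Fluor fluorescence tracked cytotoxicity.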
# [9] = tested on: thyroid hormone receptor (rat, GH3 cells); experiment: qHTS assay to identify small molecule agonists of the thyroid receptor (TR) signaling pathway (AID 743066; calls by dose curve)
SMILES,Potency [1],Potency [2],Potency [3],Potency [4],Potency [5],Potency (Aromatase (Homo sapiens)),Potency [6],Potency [7],Potency [8],Potency [9]
O=C(CBr)OCc1ccccc1,inactive,inactive,inactive,inactive,inactive,inactive,,,,
CCCCCCCCCCOC(=O)c1ccccc1C(=O)OCCCCCCCCCC,inactive,,inactive,inactive,inactive,inactive,inactive,inactive,,
CCOP(=O)(OCC)O/C(=C/Cl)c1ccc(Cl)cc1Cl,,21.9 µM [inconclusive] (active),inactive,,inactive,27.3 µM (active),inactive,inactive,29.8 µM (active) and 61.1 µM (active),inactive
CCOP(=S)(OCC)Oc1nc(Cl)c(Cl)cc1Cl,inactive,inactive,inactive,,inactive,inactive,inactive,inactive,,inactive
COc1c(C(C)(C)C)cc([N+](=O)[O-])c(C)c1[N+](=O)[O-],inactive,inactive,inactive,inactive,inactive,,48.6 µM [activator] (active),inactive,,inactive
CCC(COC(=O)c1cc(OC)c(OC)c(OC)c1)(c1ccccc1)N(C)C (stereo not drawn),inactive,,inactive,,inactive,,,,,inactive
Cc1c(F)c(F)c(COC(=O)C2C(/C=C(\Cl)C(F)(F)F)C2(C)C)c(F)c1F (stereo not drawn),inactive,inactive,inactive,,inactive,inactive,inactive,inactive,,inactive
COP(=S)(OC)Oc1cc(Cl)c(I)cc1Cl,inactive,,inactive,,inactive,inactive,,,,inactive
C(=NC1CCCCC1)=NC1CCCCC1,inactive and 27.3 µM (active),inactive and 3.89 µM [inconclusive] (active),inactive,,,inactive and 1.37 µM (active),inactive,13.8 µM (active) and inactive,,inactive
O=C(O)CC(Cl)C(=O)O (stereo not drawn),inactive,,inactive,,inactive,inactive,,,,
CC(C)(OO)c1ccccc1,,inactive,inactive,inactive,inactive,inactive,inactive,inactive,,
CN(C)c1ccc(N(C)C)cc1,,,,,inactive,,inactive,,inactive,inactive
Nc1ccc([N+](=O)[O-])cc1[N+](=O)[O-],,inactive,inactive,,,inactive,inactive,inactive,,inactive
O=C(OC1CCCCC1)c1ccccc1C(=O)OC1CCCCC1,,,inactive,,inactive,,inactive,inactive,72.3 µM (active),inactive
COP(=O)(OC)O/C(=C/Cl)c1cc(Cl)c(Cl)cc1Cl,,16.4 µM [inconclusive] (active),,,inactive,40.7 µM (active),,,28.8 µM (active),inactive
COC(C)(C)CCC[C@H](C)C/C=C/C(C)=C/C(=O)OC(C)C,,,inactive,,inactive,inactive,,,61.1 µM (active),inactive
Nc1ccc(N=Nc2ccc(-c3ccc(N=Nc4c(S(=O)(=O)O)cc5cc(S(=O)(=O)O)c(N=Nc6ccccc6)c(O)c5c4N)cc3)cc2)c(N)c1,,,,inactive,inactive,,inactive,inactive,,inactive
CC(C)(C)C(O)C(Oc1ccc(Cl)cc1)n1cncn1 (stereo not drawn),,,,,,21.1 µM (active),,,,inactive
CN1[C@@H]2CC[C@H]1CC(OC(=O)c1cc(Cl)cc(Cl)c1)C2 (stereo partly drawn),,inactive,inactive,,inactive,inactive,inactive,inactive,,
CCCN(CC1CC1)c1c([N+](=O)[O-])cc(C(F)(F)F)cc1[N+](=O)[O-],,inactive,inactive,inactive,inactive,inactive,inactive,inactive,,inactive
Clc1cc(C(Cl)(Cl)Cl)cnc1Cl,,,inactive,,inactive,24.3 µM (active),inactive,inactive,38.6 µM (active),inactive
CC(C)N(C(=O)COc1nnc(C(F)(F)F)s1)c1ccc(F)cc1,,inactive,inactive,,inactive,inactive,inactive,inactive,,inactive
COc1nn(CSP(=S)(OC)OC)c(=O)s1,,inactive,,,inactive,61.1 µM (active),inactive,inactive,68.6 µM (active),inactive

SMILES,Potency [1],Potency [2],Potency [3],Potency [4],Potency [5],Potency (Aromatase (Homo sapiens)),Potency [6],Potency [7],Potency [8],Potency [9]
O=C(Nc1ccccc1)Nc1ccnc(Cl)c1,,13.8 µM [inconclusive] (active),inactive,,inactive,54.5 µM (active),inactive,,27.3 µM (active),inactive
C=CC(=O)NCNC(=O)C=C,,,,,,inactive,inactive,,inactive,inactive
CCCCC(O)(Cn1cncn1)c1ccc(Cl)cc1Cl (stereo not drawn),,,inactive,54.4 µM (active),,48.5 µM (active),inactive,,61.1 µM (active),
CC1CC(CC2CCC(N)C(C)C2)CCC1N (stereo not drawn),,inactive,inactive,,31.1 µM (active),inactive,inactive,inactive,,inactive
COc1cc(CC(C)N)cc2c1OCO2 (stereo not drawn),,,,inactive,,inactive,inactive,inactive,,inactive
CN1C(=O)C(O)N=C(c2ccccc2)c2cc(Cl)ccc21 (stereo not drawn),,inactive,inactive,,inactive,inactive,inactive,,,
C#CCOC(C(=O)OCCN(C)C)(c1ccccc1)c1ccccc1,,,inactive,,inactive,inactive,,,inactive,inactive
CCCN(CCC)c1c([N+](=O)[O-])cc(S(C)(=O)=O)cc1[N+](=O)[O-],,,inactive,inactive,inactive,inactive,inactive,,inactive,inactive
COc1ccc(-c2ccccc2)cc1NNC(=O)OC(C)C,,,,,inactive,inactive,inactive,,71.5 µM (active),inactive
CCCCc1c(C)nc(NCC)nc1OS(=O)(=O)N(C)C,,inactive,inactive,,,inactive,inactive,,,inactive
N#Cc1cc(I)c(O)c(I)c1,,,,,inactive,,,,27.3 µM (active),inactive
CCCC(Cn1cncn1)c1ccc(Cl)cc1Cl (stereo not drawn),,,,,inactive,12.2 µM (active),,,61.1 µM (active),inactive
CCCCC(CC)COP(=O)(Oc1ccccc1)Oc1ccccc1 (stereo not drawn),,inactive,inactive,inactive,inactive,inactive,inactive,inactive,,inactive
ClP(Cl)(Cl)(Cl)Cl,,inactive,inactive,inactive,inactive,inactive,inactive,inactive,,inactive
CC(c1ccc(O)cc1)(c1ccc(O)cc1)c1ccc(O)cc1,,21.9 µM [inconclusive] (active),,,inactive,,,27.3 µM (active),61.1 µM (active),
CCCCCC[N+](=O)[O-],,,inactive,,inactive,inactive,,,inactive,inactive
CCOP(=S)(OCC)SCn1nnc2ccccc2c1=O,,,49 µM (active),,,34.4 µM (active),19.5 µM [inconclusive] (active),,61.1 µM (active),inactive
CCOC(=O)CBr,,,inactive,,inactive,inactive,,,inactive,inactive
O=S(=O)(O)C(F)(F)C(F)(F)C(F)(F)C(F)(F)F,,inactive,,inactive,,,inactive,inactive,,inactive
C=CC(=O)OCCCCO,,,inactive,inactive,inactive,,,inactive,,inactive
CO[C@@H]1[C@H](OC(=O)NC(=O)CCl)CC[C@]2(CO2)[C@H]1[C@@]1(C)O[C@@H]1CC=C(C)C,,,inactive,inactive,inactive,inactive,,inactive,,inactive
O=S1OC[C@@H]2[C@H](CO1)[C@]1(Cl)C(Cl)=C(Cl)[C@@]2(Cl)C1(Cl)Cl (stereo partly drawn),,,inactive,,inactive,61.1 µM (active),inactive,,,inactive
